For 28 compounds, Inhibition results are on record in ChEMBL document CHEMBL1157539, “Thousands of chemical starting points for antimalarial lead identification” (Nature, 2010).

What is called Inhibition is how much of the control response was suppressed. Low readings indicate little suppression, high ones strong suppression.

The structures appear in SMILES notation.

Common to all, as to type: functional
Assay [1] concerns Plasmodium falciparum. Kind of assay: GSK_TCMDC: Inhibition of Plasmodium falciparum 3D7 in whole red blood cells, using parasite LDH activity as an index of growth. Test compounds present at 2uM.
Assay [2] relates to Plasmodium falciparum. Kind of assay: GSK_TCMDC: Inhibition of Plasmodium falciparum Dd2 in whole red blood cells, using parasite LDH activity as an index of growth. Test compounds present at 2uM.
Assay [3] relates to HepG2. Kind of assay: GSK_TCMDC: Percent inhibition of human HepG2 cell line. Test compounds present at 10uM.

As to `COc1ccc2nccc(NC(=O)C3(O)CCC(NCc4ccc5c(c4)NCCS5)CC3)c2n1.Cl` (centres undefined), the Inhibition was determined as 93% in assay [1], 64% in assay [2] and 1% in assay [3].

With `N#Cc1ccc(C(=O)NC2CCN(CCCCCNC(=O)/C=C/c3ccc(Cl)c(Cl)c3)CC2)cc1`, the Inhibition in assay [1] was 98%; in assay [2], 1%; in assay [3] it was 13%.

As for `O=C(Nc1ccc(Cn2ncc(N3CCCNCC3)c(Cl)c2=O)cc1)Nc1cc(C(F)(F)F)cc(C(F)(F)F)c1.O=C(O)C(F)(F)F`, the Inhibition is 100% in assay [1], 29% in assay [2] and 25% in assay [3].

As for `CN(Cc1cccc(O)c1)C1CCN(c2cc(NC(=O)c3cccc(F)c3)ccn2)CC1.O=C(O)C(F)(F)F`, the Inhibition in assay [1] is listed as 98%; in assay [2], 37%; in assay [3] it was 0%.

Consider `Cl.Nc1c(C(=O)NCCCCN2CCN(c3nsc4ccccc34)CC2)sc2ccccc12`, for which the Inhibition in assay [1] was found to be 86%; in assay [2], 0%; in assay [3], 26%.

With `CCN(CC)C(=O)C1CCN(C(C(=O)N2CCN(CC(=O)N3CCCC3)CC2)c2cc3ccccc3o2)CC1` (centres undefined), the Inhibition in assay [1] stood at 98%; in assay [2] it was 4%; in assay [3] it was 0%.

Consider `CCCc1ccc(NC(=O)c2ccc(CN3CCCN(Cc4ccc(OC)cc4)CC3)cc2)cc1.O=C(O)C(F)(F)F`, for which the results for the Inhibition in assay [1], in assay [2] and in assay [3] were 81%, 0% and 47%, respectively.

Turning to `COc1cc(NC(=O)c2sc(-c3ccc(Cl)cc3)cc2NC(=O)CN2CC[C@@H](O)C2)ccc1OCCN1CCCC1`, the Inhibition in assay [1] was 90%; in assay [2], 79%; in assay [3] it was 56%.

For `CCCCCN1CCCCC(NS(=O)(=O)c2ccc(C(=O)Nc3cccc(C(F)(F)F)c3)cc2)C1.O=C(O)C(F)(F)F` (centres undefined), the Inhibition in assay [1] came out at 93%; in assay [2], 2%; in assay [3] it was 14%.

Regarding `Cc1cc(N(C)C)nc(Nc2ccc(NC(=O)c3ccccc3C)cc2)n1`, the Inhibition was determined as 93% in assay [1], 16% in assay [2] and 0% in assay [3].

Turning to `CCn1ccc2c(N3CCCS3(=O)=O)cc(C(=O)N[C@@H](Cc3ccccc3)[C@H](O)CNC(C)(C)c3cccc(OC)c3)cc21`, the Inhibition in assay [1] stood at 99%; in assay [2], 98%; in assay [3] it was 20%.

Regarding `Cc1noc(-c2cccs2)c1C(=O)NC(C)c1cccc2ccccc12` (centres undefined), the figures for the Inhibition in assay [1], in assay [2] and in assay [3] were 97%, 95% and 0%, respectively.

For `O=C(/C=C/c1ccc(Cl)c(Cl)c1)NCCCCCN1CCC(NC(=O)Nc2ccc(F)c(Cl)c2)CC1`, the values for the Inhibition in assay [1], in assay [2] and in assay [3] were 100%, 11% and 98%, respectively.

For the compound `CC1(C)N=C(N)N=C(NOCCCCCCONC2=NC(N)=NC(C)(C)N2)N1`, the values for the Inhibition in assay [1], in assay [2] and in assay [3] were 95%, 98% and 34%, respectively.

Take `COc1cc(C(C)C)ccc1N1CCN(CCCCNC(=O)c2ccc(NC(=O)c3ccc(Cl)cc3)cc2)CC1`: the Inhibition stood at 98% in assay [1], 81% in assay [2] and 25% in assay [3].

Turning to `c1csc(-c2nc(N3CCCC3)ncc2-c2ccsc2)n1`, the Inhibition turned out to be 89% in assay [1], 75% in assay [2] and 1% in assay [3].

On to `COc1cc(Cc2cnc(N)nc2N)ccc1Oc1ccc(N)cc1`, for which the Inhibition in assay [1] amounted to 93%; in assay [2], 0%; in assay [3], 0%.

In the case of `COC(=O)c1c(C#N)c(OC)cc(O)c1CSC[C@@H](CN1CCCCC1)Nc1nc(-c2ccc([N+](=O)[O-])cc2)cs1`, the Inhibition in assay [1] amounted to 100%; in assay [2], 77%; in assay [3] it was 8%.

With `Br.CC1(C)NC(N)=NC(=N)N1OCCSCc1cc(Cl)sc1Cl`, the Inhibition came out at 93% in assay [1], 72% in assay [2] and 70% in assay [3].

In the case of `N#Cc1ccc(C=NNc2nc3ccccc3[nH]2)cc1`, the Inhibition in assay [1] is on record as 100%; in assay [2], 71%; in assay [3], 0%.

Take `Cc1cccc2nc(-c3cccc(-c4ccc(NC(=O)Nc5ccc6c(c5)OCO6)cc4)c3)[nH]c12`: the values for the Inhibition in assay [1], in assay [2] and in assay [3] were 100%, 86% and 80%, respectively.

`COCCn1c(-c2nc(-c3ccc(F)cc3)cnc2N)nc2ccccc21`: the Inhibition in assay [1] is on record as 98%; in assay [2], 98%; in assay [3], 16%.

For `Cc1cc(C(F)(F)F)nn1-c1ccc(NC(=O)c2ccco2)cc1`, the Inhibition in assay [1] turned out to be 94%; in assay [2] it was 93%; in assay [3] it was 14%.

Regarding `CC1(C)N=C(N)N=C(N)N1OCc1cc(Cl)c(CON2C(N)=NC(N)=NC2(C)C)cc1Cl`, the Inhibition in assay [1] is reported as 94%; in assay [2], 77%; in assay [3], 21%.

Turning to `COC(=O)c1ccc(CCCNCC(O)c2cccc(C(F)(F)F)c2)cc1` (centres undefined), the Inhibition in assay [1] is 97%; in assay [2] it was 88%; in assay [3], 0%.

Consider `O=C(NCCN1CCC(c2ccncc2)CC1)c1cccc(Nc2nccc(Nc3ccc(Oc4ccccc4)cc3)n2)c1`, for which the Inhibition was found to be 100% in assay [1], 91% in assay [2] and 60% in assay [3].

Consider `CC1(C)CCNc2cc(NC(=O)c3ccc(-c4ncccc4C(F)(F)F)cc3)ccc21.Cl`, for which the Inhibition in assay [1] is 97%; in assay [2] it was 86%; in assay [3], 7%.

On to `COc1cc(C2C(Oc3ccccc3)C(=O)N2Cc2ccc(F)cc2)cc(OC)c1OC` (centres undefined), for which the Inhibition in assay [1] stood at 100%; in assay [2] it was 97%; in assay [3], 0%.
